Laboratory results from PubChem BioAssay AID588795 (National Center for Advancing Translational Sciences (NCATS), 2011).
Hit rate of the full screen: of about 390,000 compounds, about 1,400 (0.36%) were called active. Roughly 2% stayed inconclusive and do not appear here. The sample holds actives, similar compounds and a random draw of the others, so the mix is not that of the screen. Calls follow the shape of the dose curve; as a rule, active = well fitted inhibition curve with a large enough effect; inconclusive = small, poorly fitted or top-dose-only effect; inactive = no such curve, though single readings can be large or run the other way.

Molecular target: Flap endonuclease 1 (Homo sapiens) (UniProt P39748)
Sequence (P39748 whole entry, looked up): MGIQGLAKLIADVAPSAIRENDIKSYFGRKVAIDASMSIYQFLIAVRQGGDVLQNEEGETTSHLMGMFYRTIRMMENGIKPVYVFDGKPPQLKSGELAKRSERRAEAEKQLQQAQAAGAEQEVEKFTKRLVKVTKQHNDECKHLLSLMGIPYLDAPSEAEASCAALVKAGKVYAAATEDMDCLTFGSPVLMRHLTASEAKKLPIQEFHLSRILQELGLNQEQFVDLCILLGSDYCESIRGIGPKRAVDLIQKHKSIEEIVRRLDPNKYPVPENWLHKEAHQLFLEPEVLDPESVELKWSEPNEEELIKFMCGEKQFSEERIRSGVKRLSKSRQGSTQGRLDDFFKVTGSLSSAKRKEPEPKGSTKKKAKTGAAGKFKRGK
Test: qHTS Assay for the Inhibitors of Human Flap endonuclease 1 (FEN1). Also: nearly all actives have a fitted effect of over 65% in size.
Settings: Recombinant FEN1 flap cleavage, fluorescence, 15 min; series mostly up to 114 µM; activity change, negative = inhibition: at the top concentration
Source text: The major human flap endonuclease FEN1 is an efficient structure-specific enzyme that recognizes and cleaves a 5'-unannealed DNA flap. It belongs to the RAD2 family nucleases, which are involved in DNA metabolism and are highly conserved in prokaryotes and eukaryotes. FEN1 is a key enzyme in DNA replication, repair and maintenance of genomic stability. 5'-flap removal by FEN1 is critical for Okazaki fragment processing during lagging strand DNA synthesis, long-patch base excision repair (LP BER), and regulating or facilitating recombination events. […] Deletion of the yeast FEN1 gene, i.e. rad27, results in an increased frequency of short DNA (3-32 bp) repeats, micro- and mini-satellite formation, trinucleotide repeat expansion, spontaneous recombination events, and a severe growth defect in association with cell cycle arrest in late S/G2 phase. […] Cells from fen1-/- blastocysts show increased apoptotic cell death after ionizing radiation treatment, and chicken cells lacking the fen1 gene are hypersensitive to DNA alkylating agents, e.g. methylmethane sulfonate (MMS) and N-methyl-N'-nitro-N-nitrosoguanidine (MNNG), as well as hydrogen peroxide.
NIH Chemical Genomics Center [NCGC]
NIH Molecular Libraries Probe Centers Network [MLPCN]
Assay Submitter (PI): David Wilson, National Institute of Aging
Three uL of reagents (buffer in column 3 and 4 as negative control and 10 nM FEN1 in columns 1, 2, and 5-48) were dispensed into 1,536-well black solid-bottomed plate. Compounds (23 nL) were transferred via Kalypsys pin tool equipped with 1536-pin array (10 nL slotted pins, V&P Scientific, San Diego, CA). The plates were then incubated for 15 min at room temperature, and 1 uL substrate (50 nM final concentration) were added to start the reaction read twice at 0 min read and 15 min on ViewLux reader. Throughout the screen, reagent bottle and all liquid lines were chilled and made light-tight to minimize reagent degradation. All screening operations were performed on a fully integrated robotic system (Kalypsys, San Diego, CA) containing one RX-130 and two RX-90 anthropomorphic robotic arms (Staubli, Duncan, SC). Library plates were screened starting from the lowest and proceeding to the highest concentration, and a "double-dipping" step of the highest concentration was required to access higher concentrations of compounds. Vehicle-only plates, with DMSO being pin-transferred to the entire column 5-48 compound area, were inserted uniformly at the beginning and the end of each library in order to monitor for and record any shifts in the background, which can be affected by reagent dispensers or loss in enzyme activity overtime. Screening data was corrected, normalized, and concentration-effect relationships were derived by using publicly-available curve fitting algorithms developed in-house (http://ncgc.nih.gov/pub/openhts). A four parameter Hill equation was fitted to the concentration-response data by minimizing the residual error between the modeled and observed responses.
% is scaled to controls: 0 for no effect and ±100 for the full control effect; potency is read from the fitted curve at half-maximal effect.

Activity change, negative = inhibition, inactive:
COc1ccccc1Nc1cc(C(=O)NCCCN(C)C2CCCCC2)c2ccccc2n1 3.77%, CCN(CC)C(=O)CSC(Nc1cccc(F)c1)=C(C#N)C#N -0.693%, CCN(CC)c1nc(C#N)nc(OC)n1 11.1%, Cc1nc([N+](=O)[O-])cn1CC(=O)Nc1ccc2c(c1)OCO2 -12.8%, CCOc1ccccc1N(CC)C(=O)Nc1cn(C)c(=O)c2ccccc12 -6.42%, CCCCOc1ccc(CN2C(=O)C(=O)c3cc(Br)cc(C)c32)cc1OC -12.5%, C[C@]12CC[C@H](O)CC1=CCC1C2CC[C@@]2(C)C1CC[C@@H]2NC(=O)CCC(=O)O (stereo not given in full) 2.34%, C[C@@H]1CC[C@@]2(OC1)O[C@H]1C[C@H]3[C@@H]4CC=C5C[C@@H](O)[C@H](O)C[C@]5(C)C4CC[C@]3(C)[C@H]1[C@@H]2C (stereo not given in full) 13.5%, O=C(Nc1ccccc1C(F)(F)F)c1nc(S(=O)(=O)Cc2ccccc2F)ncc1Cl -25%, Cc1nc(/N=C(\N)NC(=O)NC2CCCCC2)nc2ccccc12 -21.2%, O=C(NNC(=O)c1ccccc1O)c1ccccc1O -1.19%, O=S(=O)(c1cccc(C(F)(F)F)c1)N1CCN(c2nc(-c3cccs3)nc3ccccc23)CC1 -7.49%, CN(C)c1ccc(/C=c2\[nH]c(=O)/c(=C/c3ccc(N(C)C)cc3)[nH]c2=O)cc1 -0.26%, CC(C)(C)OC(=O)N(Cc1ccco1)S(=O)(=O)c1ccccc1Br -3.86%, Cc1cccc(NC(=O)COC(=O)c2ccccc2OCc2cccc(Br)c2)c1 -18%, CCOc1cc(C(=O)O)ccc1OCCOc1ccccc1 4.15%, Fc1ccc(-c2ccc(NCCN3CCOCC3)nn2)cc1 18.6%, Cc1ccc(S(=O)(=O)c2c(Nc3cccc(Cl)c3)sc(C(=O)c3ccc4c(c3)OCO4)c2N)cc1 -1.24%, Cc1sc2nc(CSCC(=O)NC3CCCCC3)[nH]c(=O)c2c1C -2.42%, c1ccc(Cn2nnc3c(N4CCCCC4)ncnc32)cc1 14.5%, Cc1cccc(OP(=O)(Nc2c(C)n(C)n(-c3ccccc3)c2=O)Oc2cccc(C)c2)c1 4.61%, O=C1O/C(=C\c2ccc(O)cc2)C(O)=C1c1ccc(O)cc1 -7.29%, O=C1/C(=C\c2ccccc2Cl)SC(=S)N1CCC(=O)N1CCCc2ccccc21 2.46%, O=C(O)C1=C/C(=C/C=[N+]2c3cc(O)c(O[C@H]4OC(CO)[C@@H](O)[C@@H](O)[C@@H]4O)cc3C[C@@H]2C(=O)[O-])C[C@H](C(=O)O)N1 (stereo not given in full) -16.4%, CC[n+]1cc(C)ccc1/C=C/c1ccc(N(C)C)cc1 -25%, CO[C@H]1O[C@@H]2O[C@@]3(C)CC[C@@H]4[C@@H](C)CC[C@@H]([C@H]1C)[C@@]24OO3 12.3%, Cc1[nH]c2ccccc2c1C(=O)C(=O)N(C)c1ccccc1 -1.9%, Cc1ccc(S(=O)(=O)N2CCN(c3nc(-n4cnc5ccccc54)nc4ccccc34)CC2)cc1 -4.02%, CC(C)(C)c1ccc(S(=O)(=O)Nc2ccc(O)c(Sc3nc4ccccc4s3)c2)cc1 -27%, COc1ccc(CCn2c3c(c(=O)[nH]c2=S)CN(C(C)C)CN3)cc1OC 1.65%, OC(CBr)C[n+]1cccc2cc(Br)ccc21 (stereo not given) 12.1%, O=C(C[n+]1ccncc1)c1ccc2c(c1)CCCC2 13.6%, CO/N=C/c1ccc(N2CCN(C(=O)c3cccc(Cl)c3)CC2)c([N+](=O)[O-])c1 -3.16%, CN(C)c1cccc2ccccc12 1.97%, CC1(C)CC(=O)c2cc(C(=O)NCc3ccccc3)c(=O)[nH]c2C1 11.9%, CN(CCC#N)c1ccc(C=O)cc1 19.2%, Cc1c(CCO)sc[n+]1CC(=O)c1ccc2ccccc2c1 -4.18%, CS(=O)c1ccc(/C=C2\C=Cc3ccccc32)cc1 (stereo not given) 1.4%, Cc1cccc(C2CC(=O)Oc3c2c(=O)n(C)c2ccccc32)c1 (stereo not given) 2.21%, Brc1cccc[n+]1Cc1cccc(C[n+]2ccccc2Br)c1 -22.5%, Cc1ccc(-n2ncc3c(NCCCn4ccnc4)ncnc32)cc1Cl -5.38%, O=C(Nc1ccccc1)c1ccccc1OCc1ccccc1 -4.93%, CC(C)(C)n1ncc2c(=O)n(Cc3ccc(C(=O)c4ccccc4)cc3)cnc21 6.55%, COc1cc(OC)c(OC)cc1/C=C1\C=Cc2ccccc21 -23.5%, O=C1CC(c2ccccc2)CC2=C1C(c1ccco1)n1nc(C(F)(F)F)nc1N2 (stereo not given) -5.72%, CN(C)c1ccc(/C=C2\C=Cc3ccccc32)cc1Br -23.9%, O=C(NCc1ccccc1)c1cc(-c2cccc(Cl)c2)on1 4.6%, CN(C)c1ccc(/C=C/c2c3ccccc3nc3ccccc23)cc1 -17%, CN(C)CCCn1c(-c2ccc(Cl)cc2)csc1=Nc1ccccc1 -14.2%, CCOC(=O)c1ccc(CS(=O)c2ccc(Cl)cc2)o1 (stereo not given) 2.29%

Potency, active:
COc1ccc2c(c1)c(=Cc1ccc(N(C)C)cc1)c1cc(-c3ccccc3)[n+](C)n12 4.47 µM, CC(=O)OC1CCC2(C)C(=CCC3C4CC(=O)N(O)C(=O)C4(C)CCC32)C1 (stereo not given) 3.16 µM, O=C(O)C(c1ccccc1)N1C(=O)/C(=C\c2ccc(-c3cccc(Cl)c3)o2)SC1=S (stereo not given) 17.8 µM, CN1C(=O)/C(=C/c2ccco2)SC1=Nc1cccc(C(=O)O)c1 50.1 µM, O=C(NNc1c2ccccc2nc2ccccc12)c1cc2ccccc2cc1O 50.1 µM, COc1ccc2[nH]c3c(C)c4cc[n+](C)cc4c(C)c3c2c1 2.24 µM, CSc1nnc(SCc2nc3sc(C(=O)O)c(C)c3c(=O)[nH]2)s1 20 µM, CCc1ccc2nc3sc(C(=O)Nc4nnc(CC)s4)c(N)c3cc2c1 44.7 µM, COc1cccc2c1C(=O)c1c(O)c3c(c(O)c1C2=O)CC(O)(C(C)=NNC(=O)c1ccc(Cl)c(Cl)c1)CC3OC1CC(N)C(O)C(C)O1 (stereo not given) 44.7 µM, CNCCCOc1cc2nc(N3CCCN(C)CC3)nc(NC3CCN(C)CC3)c2cc1OC 22.4 µM, N#Cc1ccc[n+](CC(=O)c2ccc(O)c(O)c2)c1 2 µM, CN(C)c1ccc(/C=C/c2sc3ccccc3[n+]2CCCCBr)cc1 50.1 µM, Cc1ccc(NC(=O)CN2C(=O)C(c3ccc(F)cc3)=NC23CCCCCC3)c(C)c1 89.1 µM, COc1cccc(/C=N/Nc2ccc(S(=O)(=O)Nc3ccccc3C(=O)O)cc2[N+](=O)[O-])c1O 79.4 µM, CC1=NN(c2ccc(Cl)c(C(=O)O)c2)C(=O)/C1=C/c1ccc(-c2ccccc2[N+](=O)[O-])o1 28.2 µM
